This is a sample that favours compounds with a hit; in the whole collection about 4.1% have one here.
DAX1 inh-1: inhibits human nuclear receptor DAX1 | P51843 | HEK293 Gal4-DAX1 luciferase reporter, luminescence | inhibition, % at 6.75 µM | 340,000 compounds, 0.99% hits | AID 504766;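 active = inhibition above the mean over all tested compounds plus 3 SD, cut at about 4.2% in these data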;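 note: 0% = DAX1-transfected cells with DMSO and 100% = empty-vector control cells with DMSO; inhibition shows as a rise in luminescence from relieved DAX1 repression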
Target sequence (P51843 207-470 limits assumed): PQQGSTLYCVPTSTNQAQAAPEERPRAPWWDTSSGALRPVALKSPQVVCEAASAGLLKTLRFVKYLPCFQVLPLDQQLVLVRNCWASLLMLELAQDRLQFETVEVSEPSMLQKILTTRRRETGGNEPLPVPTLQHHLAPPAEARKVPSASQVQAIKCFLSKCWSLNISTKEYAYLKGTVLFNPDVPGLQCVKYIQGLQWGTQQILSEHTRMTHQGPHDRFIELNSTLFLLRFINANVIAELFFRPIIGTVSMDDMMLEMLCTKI
hcDAF-12 act: activators of H. contortus DAF-12 nuclear receptor | HEK293 hcDAF-12 lit1-tk-luc reporter, luminescence; 0% DMSO, 100% Δ7-dafachronic acid | activation, % at 6.8 µM | 370,000 compounds, 1.4% hits | AID 652067;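 active = activation above the mean of all tested compounds plus 3 SD, cut at about 5.5% in these data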;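 note: 100% = response to 3 µM Δ7-dafachronic acid high control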
ssDAF-12 act: activators of S. stercoralis DAF-12 nuclear receptor | HEK293 ssDAF-12/GRIP1 lit1-tk-luc reporter, luminescence; % of 3 µM dafachronic acid response | activation, % at 6.8 µM | 370,000 compounds, 1% hits;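 active = activation above the mean over all tested compounds plus 3 SD, cut at about 0.9% in these data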;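 note: 0% = DMSO-only wells and 100% = 3 µM delta7-dafachronic acid wells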
DAX1 inh-2: DAX1 (NR0B1) inhibition, primary screen; HEK293T StAR-luciferase reporter, SF-1/DAX-1 repression relief; inhibition, % at 6.8 µM; 370,000 compounds, 1.1% hits; AID 652010;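 active = inhibition above the mean over all tested compounds plus 3 SD, cut at about 3.6% in these data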;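 note: 0% = DAX-1 cells with DMSO and 100% = cells lacking DAX-1 with DMSO; higher inhibition means more luminescence from relief of DAX-1 repression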
hgDAF12 agonist: hgDAF-12 agonism, primary luciferase screen | 370,000 compounds, 1.8% hits | HEK293 GAL4-hgDAF12 UAS-luciferase reporter, agonist luminescence; normalized to butyrate control | AID 687014 | activation, % at 6.8 µM;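 active = activation above a cutoff set at the mean of all screened compounds plus 3 SD, cut at about 10% in these data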;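 note: 0% = DMSO wells and 100% = sodium butyrate wells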
hgDAF12 conf: hgDAF-12 agonism, confirmation assay | shares compounds with hgDAF12 agonist | HEK293 GAL4-hgDAF12 luciferase reporter, agonist mode; percent of butyrate response | activation, % at 6.8 µM | 3,300 compounds, 80% hits | AID 743050;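 active = mean activation over triplicate wells above the hit cutoff derived from the earlier primary screen, cut at about 11% in these data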;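 note: 0% = DMSO low control and 100% = 2 mM sodium butyrate high control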
LXRb DAF12 ctr: counter-screen for DAF-12 agonists: agonists of human LXR-beta | shares compounds with hgDAF12 agonist | HEK293 Gal4-LXR luciferase reporter, 24 h | activation, % at 6.8 µM | 3,300 tested, under 10 active | AID 743051;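 active = mean activation of the triplicate above a set limit carried over from the primary screen, none filed active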
Active calls of the source: *; . = no result given.

SMILES	DAX1 inh-1	hcDAF-12 act	ssDAF-12 act	DAX1 inh-2	hgDAF12 agonist	hgDAF12 conf	LXRb DAF12 ctr
Cc1cccc(S(=O)(=O)Nc2ccc(-c3nc4ccc(C)cc4s3)cc2)c1	3	5	0	4.2*	22*	21*	1
COc1cccc(-c2noc(-c3ccc(Br)o3)n2)c1	3	3	0	4.4*	16*	17*	1
CCCCOC(=O)CCN1C(=O)/C(=C/c2ccccc2)SC1=S	.	2	-1	.	-1	.	.
Cc1noc(C(=O)Nc2cccc(Cl)c2)c1Cl	3	3	1	0	6	.	.
CC(=O)Nc1cccc(/C(C)=N/Nc2nc3ccccc3s2)c1	3	4	0	3	15*	13*	1
Cc1cc(OCCCC(=O)NC2=NCCS2)ccc1Cl	-2	1	-1	1	3	.	.
O=S(=O)(c1ccccc1Br)N(Cc1cn(CC2CCCCC2)nn1)C1CC1	.	2	-1	-1	5	.	.
O=C(NS(=O)(=O)c1ccccc1[N+](=O)[O-])[C@H]1O[C@@H](n2ccc(=O)[nH]c2=O)[C@H](O)[C@@H]1O	.	-1	-1	0	15*	4	0
S=C(NCc1ccco1)Nc1ccc(Br)cc1Cl	.	2	-1	0	13*	4	0
COC(=O)[C@]12C[C@H](CC(=O)NCc3cccc4ccccc34)C(=O)N(Cc3ccc4c(c3)OCO4)C1=C[C@H](COCc1ccccc1)O[C@@H]2C	.	-3	-1	-2	-1	.	.
O=C(N1CCCC1)n1ncc(-c2ccc(-c3ccccc3)cc2)n1	.	1	-1	.	9	.	.
O=C(c1cc(F)ccc1F)N(Cc1ccccn1)CC1CCCO1 (stereo unspecified)	.	-1	-2	0	1	.	.
Cc1cnc(NC(=O)C2CCCO2)s1 (stereo unspecified)	0	0	-1	0	15*	4	0
O=C1NC(c2ccccc2)c2c(-c3ccccc3)n[nH]c21 (stereo unspecified)	.	-1	-1	0	-4	.	.
COC(=O)[C@]12C[C@H](CC(=O)N3CCC(c4ccccc4)CC3)C(=O)N(CCc3ccc(OC)c(OC)c3)C1=C[C@H](C1CCCC1)O[C@@H]2C	.	1	-2	-1	4	.	.
O=C(CSc1nnc(-c2ccncc2)n1-c1ccc(Cl)cc1)c1ccc(Cl)c(Cl)c1	.	-2	-2	0	-1	.	.
COc1ccc(NC(=O)CSc2nnc(-c3n[nH]c4c3CCC4)n2N)cc1	.	-1	-2	-3	0	.	.
O=C(c1cc(-c2ccc(Cl)cc2)on1)N1CCCC1	2	4	1.1*	3	14*	16*	1
COc1ccc(/C=C/C(=O)NC2=NCCS2)c(OC)c1	.	5	-1	.	14*	15*	1
O=C(c1cccc(F)c1)N(Cc1ccccn1)CC1CCCO1 (stereo unspecified)	.	-1	0	0	-1	.	.
OC(c1ccccc1)(c1ccccc1)C1CCN(CCCOc2ccc(-c3cccnc3)cc2)CC1	.	0	-1	0	1	.	.
Cc1[nH]c2ccccc2c1/C=N/NC(=O)c1cccs1	7.9*	6.1*	0.9*	2	14*	5	0
CC(=O)N1CCC(=NNC(=O)c2cccs2)CC1	5.3*	5	0	4.0*	14*	9	0
CCCCOCCCNC(=O)C[C@H]1C[C@@]2(C(=O)OC)C(=C[C@H](C(C)C)O[C@@H]2C2CC2)N(Cc2ccc(Cl)cc2Cl)C1=O	.	-2	0	-1	-2	.	.
Cc1ccc(C)c(NC(=O)c2cc(-c3ccc(Cl)cc3)nc3ccccc23)c1	.	-1	-1	0	15*	1	0
SMILES	DAX1 inh-1	hcDAF-12 act	ssDAF-12 act	DAX1 inh-2	hgDAF12 agonist	hgDAF12 conf	LXRb DAF12 ctr
CCc1ccc(N2C(=O)C[C@@](C#N)(C(=O)OC)[C@H]2c2ccccc2)cc1	.	0	-1	1	-6	.	.
CN=c1scc(-c2ccccc2F)n1/N=C(\C)c1cccnc1	2	4	0	3	15*	12*	1
COc1ccc(NC(=O)CSc2nc(N)c3cc4c(nc3n2)CCCC4)cc1	-1	-1	-1	-1	18*	5	0
COc1ccc(-c2c(C)nc3c(-c4ccccn4)cnn3c2N)cc1	1	5	0	3	14*	11*	1
CCOC(=O)[C@]12CCCCC/C=C\1N(CCc1ccc(Cl)cc1)C(=O)[C@H]2CC(=O)NCC1CCCCC1	.	-3	-1	0	5	.	.
COc1ccc(N2C(=O)c3ccccc3NC23CCCC3)cc1	0	4	0	4.5*	14*	9	0
CC(C)(C)[C@H](NC(=O)c1cc(Cl)cc(Cl)c1)C(=O)N1CCC[C@H]1C(=O)N[C@H](C#N)CC(=O)O	.	0	-1	.	-2	.	.
O=C(Nc1ccc(Cl)cn1)c1ccc2c(Cl)c3c(nc2c1)CCC3	3	2	-1	2	15*	8	1
COc1nc(-c2ccccc2)nnc1-c1ccccc1	2	15*	1.3*	3	15*	20*	1
Cc1ccc(N2C(=O)c3ccc(N)cc3C2=O)cc1	0	4	1	2	16*	16*	1
Cc1ccc2c(c1)C(CS(=O)(=O)NCc1ccc(F)cc1)NC2 (stereo unspecified)	.	0	-1	0	2	.	.
CCCCCCN1CCS(=O)(=O)N(Cc2ccc(F)cc2)C(C(=O)OC)C1 (stereo unspecified)	.	-1	-1	-1	1	.	.
CCCCNC(=O)C[C@@H]1C(=O)N2CCCC3=C2[C@@]1(C(=O)OCC)CCC3	.	3	-1	-1	4	.	.
COc1ccc(CC2(CO)CCN(Cc3cnn(-c4ccccc4)c3)CC2)cc1	-1	-2	-2	-1	-4	.	.
Cc1cc(-c2nnc(SCC(=O)Nc3cccc4ccccc34)n2N)n[nH]1	.	-2	-1	-2	0	.	.
CCOC(=O)N1CCN(C(=O)C[C@H]2C[C@@]3(C(=O)OC)C(=C[C@H](C(C)(C)C)O[C@@H]3C)N(Cc3cccc4ccccc34)C2=O)CC1	.	-1	-1	-1	-1	.	.
CC(C)CNC(=O)OCc1cn(Cc2cccc(Cl)c2)nn1	.	-2	-1	0	-4	.	.
Cc1ccsc1/C=N/NC(=O)c1sccc1C	3	7.2*	1.6*	3.7*	13*	18*	1
CC(=O)c1ccc(NC(=O)C2CC(=O)N(Cc3ccccc3)C2)cc1 (stereo unspecified)	1	0	-1	1	14*	10	0

Source: PubChem (The Scripps Research Institute Molecular Screening Center)
